According to PubChem BioAssay (NCI):
About 79,000 compounds went through this panel and 15% of them were active in at least one assay; those are over-represented in the sample as a whole. Activity calls are given as the source filed them. No stated cut-off is given here; in the data, active means growth inhibition above about 70%; inactive means the rest.

Test: NCI Yeast Anticancer Drug Screen. Data for the mlh1 rad18 strain (AID 175)
Conditions: S. cerevisiae mlh1 rad18 strain growth inhibition; at 50.0 µM; hits give high values
How it was run: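 Genetically defined yeast (DNA repair-deficient) exposed to compounds; growth inhibition determined relative to vehicle.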

Row | SMILES | growth inhibition
1 | O=Nc1c(O)ccc2ccccc12.[Fe].[Na+] | 96.2% (active)
2 | CC(C)Cc1ncc(CC(C)C)n(O)c1=O | 89.9% (active)
3 | COc1ccc2c(c1)CCc1c-2ccc(C)c1CCC(=O)O | 90% (active)
4 | COc1ccc(/C=C(\C#N)c2ccccc2)cc1OC | 90.2% (active)
5 | CCC(=O)OCC(=O)c1ccc(-c2ccccc2)cc1 | -1.05% (inactive)
6 | C=C1CC(c2ccc(OCCCN3C(=O)c4ccccc4C3=O)c(OC)c2)OC1=O (stereo not given) | 96.8% (active)
7 | N[C@H](C(=O)O)[C@@H]1CC(Cl)=NO1 | 84.8% (active)
8 | Cc1ccc2c(c1)[n+]([O-])c(N)c(C#N)[n+]2[O-] | 62.4% (inactive)
9 | Cc1cc(O)c2c(c1)C(=O)c1c(c(O)cc(O)c1-c1c(O)cc(O)c3c1C(=O)c1cc(C)cc(O)c1C3=O)C2=O | 59.1% (inactive)
10 | CC(=O)c1csc2c1C(=O)c1scc(C(C)=O)c1C2=O | 87% (active)
11 | CCC(CCCN(CC)CCc1ccccc1)OC(=O)c1cc(OC)c(OC)c(OC)c1 (stereo not given) | 54.5% (inactive)
12 | COC(CCC[N+](C)(C)C)CC[N+](C)(C)C (stereo not given) | 96.5% (active)
13 | CCC(=O)c1ccc2ccc3ccccc3c2c1 | 50.9% (inactive)
14 | CN(C)c1nc(N(C)C)oc(=[N+](C)C)n1 | 30.4% (inactive)
15 | COc1ccc(Cc2ccc(N)cc2)cc1 | 96.8% (active)
16 | CN(C)CC(CN(C)C)C(=O)c1ccc(Oc2ccccc2)cc1 | 99.4% (active)
17 | C1C2OC2C2C1C1CC2C2OC12 (stereo not given) | -0.1% (inactive)
18 | Nc1ccc2c(c1)[nH]c(=O)c1cccc(Cl)c12 | 93.1% (active)
19 | COc1cccc(C2c3cc4c(cc3OC(Nc3ccccc3)C2C)OCO4)c1O (stereo not given) | 96.5% (active)
20 | Cc1cc(SC#N)cc(C)c1O | 83.5% (active)

Row | SMILES | growth inhibition
21 | CCN(CC)CCCNc1ncc(C)c2c1c1ccc3c(O)cccc3c1n2C | -3.05% (inactive)
22 | O=C1c2ccccc2C(O)(C#Cc2ccccc2)c2cnccc21 (stereo not given) | 97.8% (active)
23 | CC(=O)Nc1nnc(C)s1 | -18.8% (inactive)
24 | CC1CN(CC(O)c2ccc(Br)cc2)CC(C)O1 (stereo not given) | 41.8% (inactive)
25 | O=C(C=P(c1ccccc1)(c1ccccc1)c1ccccc1)CC(=S)CC(=O)C=P(c1ccccc1)(c1ccccc1)c1ccccc1 | 95.2% (active)
26 | CN(C)CCC(/C=C/c1ccccc1)=N\Nc1ccc(Cl)cc1Cl | 99.5% (active)
27 | Oc1c(Cl)cc(Br)cc1Cl | 91.8% (active)
28 | Cc1ccc2c(ccc(CC(=S)[S-])[n+]2C)c1 | 90.2% (active)
29 | Cc1ccc2c(c1)C(=O)N(CC[P+](c1ccccc1)(c1ccccc1)c1ccccc1)C2=O | 62.3% (inactive)
30 | Nc1ncnc2c1c(-c1ccccc1)cn2-c1ccc(Cl)cc1 | 14.8% (inactive)
31 | Nc1nnc(-c2cc([N+](=O)[O-])cc([N+](=O)[O-])c2)o1 | 31.9% (inactive)
32 | COc1cc2c(cc1OC)C(Cl)C(c1ccc(F)cc1)=C2Cl (stereo not given) | -3.4% (inactive)
33 | COc1ccc(C2Oc3c(cccc3OC)C=C2[N+](=O)[O-])cc1 (stereo not given) | 44% (inactive)
34 | O=C(O)c1cc2cc3ccccc3cc2cc1O | 64.7% (inactive)
35 | Oc1ccc2ccc3ccccc3c2c1 | 99.5% (active)
36 | COC(=O)c1ccc(OC)cc1 | 16.2% (inactive)
37 | Clc1ccc2c(NCCCCCCNc3ccnc4cc(Cl)ccc34)ccnc2c1 | 95.8% (active)
38 | COc1ccc(C2C3=C(CCC(CN(C)C)C3=O)OC3=C2C(=O)C(CN(C)C)CC3)cc1 (stereo not given) | 21.1% (inactive)
39 | CC(C)CC(NC(=O)COc1c(Cl)cc(Cl)c(Cl)c1Cl)C(=O)O (stereo not given) | 25.9% (inactive)
40 | Cc1nc2c(=O)[nH]c3ccc(Cl)cc3c2o1 | 46.2% (inactive)
